{"source": "paper PMC7862700", "about": "“An all-to-all approach to the identification of sequence-specific readers for epigenetic DNA modifications on cytosine”", "test_in_all_cases": "DAPPL (digital affinity profiling via proximity ligation, sequencing); 10 mM Tris-HCl pH 7.5, 50 mM NaCl, 1 mM DTT, 4% glycerol, room temperature, 30 min; GST-TFs on glutathione beads, 16-mer random dsDNA library, 0.1% formaldehyde crosslink after washing; high values mean tight binding", "conditions_in_all_cases": "protein: recombinant; tags: N-terminal GST; dsDNA, one strand shown", "key": {"ETV2": {"molecular_target": "T1, ETV2 (Homo sapiens, UniProt O00321 1-342)", "T1 sequence": "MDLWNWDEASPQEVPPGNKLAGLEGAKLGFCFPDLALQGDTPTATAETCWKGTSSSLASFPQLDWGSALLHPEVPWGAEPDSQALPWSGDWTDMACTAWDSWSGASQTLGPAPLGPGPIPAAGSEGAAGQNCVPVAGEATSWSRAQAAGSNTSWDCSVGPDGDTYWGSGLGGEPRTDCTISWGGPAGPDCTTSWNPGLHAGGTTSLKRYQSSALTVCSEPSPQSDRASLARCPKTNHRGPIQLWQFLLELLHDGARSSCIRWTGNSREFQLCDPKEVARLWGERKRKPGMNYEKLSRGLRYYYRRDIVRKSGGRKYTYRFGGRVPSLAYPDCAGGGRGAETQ", "procedure,_shortened": "(§1)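 Pools were built from human transcription factors expressed in yeast as GST fusions, captured on glutathione beads and DNA-barcoded, along with a tag-only sample. Incubation with 200 nmole of a 16-mer random double-stranded DNA library lasted 30 min at room temperature in Tris/NaCl/DTT/glycerol buffer, and was followed by washing, 0.1% formaldehyde crosslinking, proximity ligation, PCR amplification and Illumina NextSeq500 sequencing. Binding signal is the quotient of each hexamer's read frequency for a factor and its frequency for the tag-only sample.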"}, "ELF3": {"molecular_target": "T2, ELF3 (Homo sapiens, UniProt P78545 1-371)", "T2 sequence": "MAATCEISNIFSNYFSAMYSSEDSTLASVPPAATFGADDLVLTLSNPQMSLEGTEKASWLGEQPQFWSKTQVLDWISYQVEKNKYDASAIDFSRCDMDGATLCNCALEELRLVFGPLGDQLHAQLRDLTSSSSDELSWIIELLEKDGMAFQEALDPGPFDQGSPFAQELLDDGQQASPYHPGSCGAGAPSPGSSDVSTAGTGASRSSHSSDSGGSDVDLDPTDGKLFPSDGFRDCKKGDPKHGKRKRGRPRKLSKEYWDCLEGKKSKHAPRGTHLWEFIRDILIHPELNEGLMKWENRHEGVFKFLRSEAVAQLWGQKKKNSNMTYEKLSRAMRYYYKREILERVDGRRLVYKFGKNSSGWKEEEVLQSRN", "procedure,_shortened": "as §1"}, "ETV1": {"molecular_target": "ETV1 (Homo sapiens, UniProt P50549 1-477)", "sequence (P50549 whole entry)": "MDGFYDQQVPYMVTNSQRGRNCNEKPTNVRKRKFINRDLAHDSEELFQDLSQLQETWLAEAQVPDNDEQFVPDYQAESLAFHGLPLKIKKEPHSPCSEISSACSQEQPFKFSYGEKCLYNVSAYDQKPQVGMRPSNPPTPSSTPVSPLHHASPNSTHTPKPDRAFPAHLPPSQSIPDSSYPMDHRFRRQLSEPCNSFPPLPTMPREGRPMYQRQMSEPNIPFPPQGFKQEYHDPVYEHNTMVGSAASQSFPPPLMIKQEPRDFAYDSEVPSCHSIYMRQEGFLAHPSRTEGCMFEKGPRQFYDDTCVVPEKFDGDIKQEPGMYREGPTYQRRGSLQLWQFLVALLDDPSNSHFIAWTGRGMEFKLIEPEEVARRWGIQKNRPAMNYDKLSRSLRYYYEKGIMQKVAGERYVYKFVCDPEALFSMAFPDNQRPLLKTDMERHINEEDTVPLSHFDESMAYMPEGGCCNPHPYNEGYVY", "procedure,_shortened": "as §1"}, "ERF": {"molecular_target": "T3, ERF (Homo sapiens, UniProt P50548 1-548)", "T3 sequence": "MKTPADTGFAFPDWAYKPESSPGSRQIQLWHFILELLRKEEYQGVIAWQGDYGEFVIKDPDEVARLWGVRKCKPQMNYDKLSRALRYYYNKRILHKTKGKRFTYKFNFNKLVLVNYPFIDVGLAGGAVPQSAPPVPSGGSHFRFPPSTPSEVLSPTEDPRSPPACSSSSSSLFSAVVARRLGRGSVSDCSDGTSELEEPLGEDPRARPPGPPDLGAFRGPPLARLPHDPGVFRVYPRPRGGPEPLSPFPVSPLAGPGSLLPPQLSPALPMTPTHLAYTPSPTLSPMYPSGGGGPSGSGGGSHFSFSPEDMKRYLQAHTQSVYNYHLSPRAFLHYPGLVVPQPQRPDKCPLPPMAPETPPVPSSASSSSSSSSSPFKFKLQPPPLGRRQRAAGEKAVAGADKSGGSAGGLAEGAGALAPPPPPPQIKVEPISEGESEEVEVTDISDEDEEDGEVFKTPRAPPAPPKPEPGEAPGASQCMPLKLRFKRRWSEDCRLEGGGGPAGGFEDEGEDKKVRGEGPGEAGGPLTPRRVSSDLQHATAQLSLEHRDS", "procedure,_shortened": "as §1"}, "ETV3L": {"molecular_target": "T4, ETV3L (Homo sapiens, UniProt Q6ZN32 1-361)", "T4 sequence": "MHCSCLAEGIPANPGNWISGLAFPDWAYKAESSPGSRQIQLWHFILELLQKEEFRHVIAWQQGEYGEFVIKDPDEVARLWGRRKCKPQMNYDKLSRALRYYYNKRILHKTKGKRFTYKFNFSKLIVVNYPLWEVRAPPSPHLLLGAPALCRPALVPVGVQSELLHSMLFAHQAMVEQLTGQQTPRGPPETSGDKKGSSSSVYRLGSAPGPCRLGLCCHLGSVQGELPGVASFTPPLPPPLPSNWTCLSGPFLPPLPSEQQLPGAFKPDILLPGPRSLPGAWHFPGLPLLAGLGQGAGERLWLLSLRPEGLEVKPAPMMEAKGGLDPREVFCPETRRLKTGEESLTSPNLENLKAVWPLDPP", "procedure,_shortened": "as §1"}, "ETS2": {"molecular_target": "T5, ETS2 (Homo sapiens, UniProt P15036 1-469)", "T5 sequence": "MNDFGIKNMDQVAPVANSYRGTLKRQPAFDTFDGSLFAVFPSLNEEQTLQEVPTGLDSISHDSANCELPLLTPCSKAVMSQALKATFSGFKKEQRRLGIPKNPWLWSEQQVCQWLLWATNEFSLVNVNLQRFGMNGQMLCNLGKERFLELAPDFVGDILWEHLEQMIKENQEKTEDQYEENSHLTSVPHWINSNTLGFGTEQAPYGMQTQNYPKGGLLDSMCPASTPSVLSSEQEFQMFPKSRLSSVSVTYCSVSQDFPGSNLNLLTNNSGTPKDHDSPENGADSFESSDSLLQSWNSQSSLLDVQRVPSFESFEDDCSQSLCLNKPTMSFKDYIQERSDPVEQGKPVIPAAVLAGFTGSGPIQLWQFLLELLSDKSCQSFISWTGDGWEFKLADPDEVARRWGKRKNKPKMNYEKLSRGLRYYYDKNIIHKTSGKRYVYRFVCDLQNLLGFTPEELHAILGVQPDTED", "procedure,_shortened": "as §1"}, "SPDEF": {"molecular_target": "T6, SPDEF (Homo sapiens, UniProt O95238 1-335)", "T6 sequence": "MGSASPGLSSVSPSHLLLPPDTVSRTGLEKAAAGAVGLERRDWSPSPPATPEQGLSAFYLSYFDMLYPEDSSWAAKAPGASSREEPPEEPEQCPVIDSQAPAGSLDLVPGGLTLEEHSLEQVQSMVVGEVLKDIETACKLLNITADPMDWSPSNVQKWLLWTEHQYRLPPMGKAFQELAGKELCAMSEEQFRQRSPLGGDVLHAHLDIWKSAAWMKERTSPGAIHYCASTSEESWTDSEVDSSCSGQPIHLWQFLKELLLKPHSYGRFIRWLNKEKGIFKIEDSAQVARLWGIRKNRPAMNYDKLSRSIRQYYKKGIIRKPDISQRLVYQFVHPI", "procedure,_shortened": "as §1"}, "ETV7": {"molecular_target": "T7, ETV7 (Homo sapiens, UniProt Q9Y603 1-341)", "T7 sequence": "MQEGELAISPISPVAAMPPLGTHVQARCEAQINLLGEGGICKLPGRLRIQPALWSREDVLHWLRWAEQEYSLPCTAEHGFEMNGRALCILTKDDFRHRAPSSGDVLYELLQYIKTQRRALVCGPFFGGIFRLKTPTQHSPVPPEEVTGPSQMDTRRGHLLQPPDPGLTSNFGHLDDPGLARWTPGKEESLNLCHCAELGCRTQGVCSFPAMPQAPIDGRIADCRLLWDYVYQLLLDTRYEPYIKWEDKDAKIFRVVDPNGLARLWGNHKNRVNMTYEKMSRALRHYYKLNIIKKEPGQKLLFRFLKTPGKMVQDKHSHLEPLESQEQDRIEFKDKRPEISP", "procedure,_shortened": "as §1"}, "ETV3": {"molecular_target": "T8, ETV3 (Homo sapiens, UniProt P41162-2 1-143)", "T8 sequence": "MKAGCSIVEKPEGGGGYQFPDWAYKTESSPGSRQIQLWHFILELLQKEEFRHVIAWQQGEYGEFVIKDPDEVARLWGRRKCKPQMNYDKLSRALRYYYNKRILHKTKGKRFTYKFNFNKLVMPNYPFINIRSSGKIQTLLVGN", "procedure,_shortened": "as §1"}, "ETV6": {"molecular_target": "ETV6 (Homo sapiens, UniProt P41212 1-452)", "sequence (P41212 whole entry)": "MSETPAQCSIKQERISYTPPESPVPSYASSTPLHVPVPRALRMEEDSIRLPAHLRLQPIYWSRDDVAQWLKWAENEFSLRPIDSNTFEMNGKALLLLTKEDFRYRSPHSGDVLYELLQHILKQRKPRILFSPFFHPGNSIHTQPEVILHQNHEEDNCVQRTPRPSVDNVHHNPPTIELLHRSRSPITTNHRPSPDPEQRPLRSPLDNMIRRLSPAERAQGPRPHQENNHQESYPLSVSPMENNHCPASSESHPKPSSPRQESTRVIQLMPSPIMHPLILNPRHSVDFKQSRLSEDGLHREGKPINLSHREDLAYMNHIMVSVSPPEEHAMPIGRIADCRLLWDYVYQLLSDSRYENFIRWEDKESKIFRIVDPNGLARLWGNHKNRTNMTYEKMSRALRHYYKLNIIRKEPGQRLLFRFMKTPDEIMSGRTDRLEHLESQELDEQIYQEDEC", "procedure,_shortened": "as §1"}}}
{"sequence": "CATTGT", "values": [{"measurement": "binding signal", "setting": "ETV2", "result": "1.11 fold enrichment (6-mer frequency, TF over GST control)"}, {"measurement": "binding signal", "setting": "ELF3", "result": "1.02 fold enrichment (6-mer frequency, TF over GST control)"}, {"measurement": "binding signal", "setting": "ETV1", "result": "1.14 fold enrichment (6-mer frequency, TF over GST control)"}, {"measurement": "binding signal", "setting": "ERF", "result": "1.12 fold enrichment (6-mer frequency, TF over GST control)"}, {"measurement": "binding signal", "setting": "ETV3L", "result": "1.19 fold enrichment (6-mer frequency, TF over GST control)"}, {"measurement": "binding signal", "setting": "ETS2", "result": "1.07 fold enrichment (6-mer frequency, TF over GST control)"}, {"measurement": "binding signal", "setting": "SPDEF", "result": "1.11 fold enrichment (6-mer frequency, TF over GST control)"}, {"measurement": "binding signal", "setting": "ETV7", "result": "1.11 fold enrichment (6-mer frequency, TF over GST control)"}, {"measurement": "binding signal", "setting": "ETV3", "result": "1.16 fold enrichment (6-mer frequency, TF over GST control)"}, {"measurement": "binding signal", "setting": "ETV6", "result": "1.15 fold enrichment (6-mer frequency, TF over GST control)"}]}
